Measured values taken from PubChem BioAssay (NCI).
About 79,000 compounds went through this panel and 15% of them were active in at least one assay; those are over-represented in the sample as a whole. Active and inactive are the calls of the source. Cut-off read from the data, not from the text of the source: active = growth inhibition above about 70%; inactive = the rest.

What was measured:
[1] = NCI Yeast Anticancer Drug Screen. Data for the rad50 strain (AID 155);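 note: 0% = growth of vehicle-only cultures of the same strain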; details: S. cerevisiae rad50 strain growth inhibition, stronger effect = higher value; at 50.0 µM unless noted
Method in brief: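 Readout: growth inhibition relative to vehicle-treated cultures. Compound exposure was carried out in a genetically defined yeast strain deficient in DNA damage repair.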

[2] = NCI Yeast Anticancer Drug Screen. Data for the mec2-1 strain (AID 157); details: S. cerevisiae mec2-1 strain, stronger effect = higher value; at 50.0 µM unless noted
Method in brief: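 Growth inhibition is read against vehicle-treated controls after compound exposure of the mec2-1 yeast strain, which is defective in DNA damage repair or cell cycle control.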

[3] = NCI Yeast Anticancer Drug Screen. Data for the sgs1 mgt1 strain (AID 161);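 note: 0% = growth of cultures given vehicle only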; details: S. cerevisiae sgs1 mgt1 strain, stronger effect = higher value; at 50.0 µM unless noted
Method in brief: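 This yeast growth screen uses a strain with defined DNA-repair lesions; compound-treated growth is compared with vehicle-treated growth.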

[4] = NCI Yeast Anticancer Drug Screen. Data for the cln2 rad14 strain (AID 165);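 note: 0% = growth equal to vehicle treated cultures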; details: S. cerevisiae cln2 rad14 strain, stronger effect = higher value; at 50.0 µM unless noted
Method in brief: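 Growth inhibition, relative to vehicle-treated controls, is the read-out. The test organism is a yeast strain with defined genetic alterations, cln2 rad14.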

[5] = NCI Yeast Anticancer Drug Screen. Data for the bub3 strain (AID 167); details: S. cerevisiae bub3 mutant strain, stronger effect = higher value; at 50.0 µM unless noted
Method in brief: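 Readout: yeast growth inhibition, expressed relative to vehicle-only wells. The test organism is a mutant strain from a panel with lesions in DNA repair or checkpoint genes.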

[6] = NCI Yeast Anticancer Drug Screen. Data for the mlh1 rad18 strain (AID 175); details: S. cerevisiae mlh1 rad18 strain growth inhibition, stronger effect = higher value; at 50.0 µM unless noted
Method in brief: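 Cells of a genetically altered yeast strain, deficient in DNA damage repair, were treated with compound. Their growth was then compared with that of vehicle-treated cultures to give inhibition.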

Measured: growth inhibition

Cc1ccc([N+](=O)[O-])cc1NC(=O)Oc1ccc(Cl)cc1Cl
inactive: [1] -5% | [2] 8.55% | [3] -10.9% | [4] 1% | [5] 2.5% | [6] -13.3%

C=C1C(=O)C23[C@H](O)C1CC[C@H]2[C@]12COC3(O)[C@@H](O)[C@@H]1C(C)(C)CC[C@@H]2O
inactive: [1] 3.65% | [2] -20.6% | [3] 19.8% | [4] -0.6% | [5] -0.5% | [6] -46.1%

COC(=O)C1=CN(CCc2ccc(O)cc2)C(=O)C2C1CC(O)C2C (stereo not given)
inactive: [1] 5.6% | [2] -6.2% | [3] 1.2% | [4] -2.2% | [5] -4.55% | [6] -10.2%

N#C/C(=C/n1c(=S)[nH]c2ccccc21)C(N)=O
inactive: [1] -30.3% | [2] -38.6% | [3] -19.2% | [4] -12.4% | [5] -7.25% | [6] -14.6%

CC(=O)OC[C@@]12C[C@H]3C(=O)C(C)(C)C[C@H]3[C@]1(C)[C@@H](OC(C)=O)[C@]1(O)[C@H]([C@@H](OC(=O)c3ccccc3)[C@@H](C)[C@H]1OC(C)=O)[C@H]2OC(C)=O
inactive: [1] -13.6% | [2] -26.9% | [3] 3.25% | [4] -3.25% | [5] 10.8% | [6] -3.15%

CCOC(=O)c1c[nH]c2c(Cl)c(Cl)ccc2c1=O
inactive: [1] -4.65% | [2] -19.1% | [3] -1.1% | [4] 12.9% | [5] 9.25% | [6] -6.95%

CC(C)(C)C(=O)CC(=O)C(F)(F)C(F)(F)C(F)(F)F.CC(C)(C)C(=O)CC(=O)C(F)(F)C(F)(F)C(F)(F)F.CC(C)(C)C(=O)CC(=O)C(F)(F)C(F)(F)C(F)(F)F.[La]
inactive: [1] 2.85% | [2] -0.9% | [3] -3.95% | [4] -8.85% | [5] -3.95% | [6] 18.8%

NC1CCC(C2CCC(N)CC2)CC1 (stereo not given)
inactive: [1] 17.1% | [2] 20.6% | [3] 3.7% | [4] -53% | [5] -6.45% | [6] -13.7%

CCOC(=O)CCN(CCC(=O)OCC)N(C)C
inactive: [1] 2.55% | [2] -6.45% | [3] -4.6% | [4] -8.85% | [5] 5.8% | [6] 2.8%

CCOC(=O)c1c[nH]n(-c2ccccc2)c1=O
inactive: [1] 9.65% | [2] -3.95% | [3] -4.75% | [4] -3.15% | [5] -2.7% | [6] 12.6%

CC(=O)Cc1cc(-c2cc(CC(C)=O)nc(N)n2)nc(N)n1
inactive: [1] 1.85% | [2] 13.3% | [3] 12.7% | [4] 15.2% | [5] 1% | [6] 20.4%

O=C1/C(=C\c2ccccc2)Sc2cc[nH]c21
inactive: [1] 13.5% | [2] 1.3% | [3] 4.5% | [4] -1.95% | [5] -1.85% | [6] 17.2%

Cc1ccc(S(=O)(=O)OC2CCSCC2)cc1
inactive: [1] -5.25% | [2] -10.3% | [3] 7.7% | [4] -11.9% | [5] 7.05% | [6] -4.8%

Cc1ccc(NC(=O)c2c(Br)c(Br)c(Br)c(Br)c2C(=O)O)cc1Cl
inactive: [1] -1.75% | [2] -5.5% | [3] -8.6% | [4] -22.4% | [5] 2.9% | [6] -9.25%

O=c1[nH]c(=O)c2cc(Cl)ccc2[nH]1
inactive: [1] 3.2% | [2] 6.75% | [3] -2.75% | [4] -37% | [5] 4.75% | [6] 0.65%

N#CCc1nc(-c2cc3ccc(O)cc3oc2=O)cs1
inactive: [1] 19.1% | [2] 8.45% | [3] -25.9% | [4] 2.8% | [5] -12.4% | [6] -40.8%

Cc1cc(C(=O)c2ccccc2)on1
inactive: [1] 4.05% | [2] -22.6% | [3] -11.9% | [4] -36.1% | [5] 7.7% | [6] 4.55%

CCCCCCCCCCCCCCCCCCCCCCCCCCBr
inactive: [1] 0.85% | [2] 0.8% | [3] 9.7% | [4] -9.95% | [5] 10.4% | [6] 11.7%

NNC(=O)Cc1cccnc1
inactive: [1] -3.6% | [2] -0.75% | [3] -26.1% | [4] -8% | [5] -33% | [6] 9.55%

Oc1cccc2c1CCCC2
inactive: [1] -1.25% | [2] -12.2% | [3] -37% | [4] -16.4% | [5] -1.85% | [6] -3.9%

CNC(=O)Nc1cccc(C(=O)O)c1
inactive: [1] -0.3% | [2] -16.8% | [3] -11.1% | [4] -50.9% | [5] 4.35% | [6] 4.35%

Cc1[nH]c(=O)[nH]c(=O)c1CCO
inactive: [1] -8.9% | [2] -2.6% | [3] -4.25% | [4] -29.4% | [5] -28.3% | [6] -13.4%

CC(NC(=O)CNC(=O)OCc1ccccc1)C(=O)O (stereo not given)
inactive: [1] 3.55% | [2] 9.35% | [3] 11.6% | [4] -0.35% | [5] 8.1% | [6] -10.1%

CN(C)S(=O)(=O)c1ccccc1C(O)(c1ccccc1)c1ccccc1 (tested in a mixture with another compound)
inactive: [1] 35.1% | [2] 8.7% | [3] -7.75% | [4] -4.55% | [5] 15.2% | [6] 32.4%

NN=C(c1ccc([N+](=O)[O-])cc1)c1ccc([N+](=O)[O-])cc1
inactive: [1] -3.3% | [2] 0.55% | [3] -25.6% | [4] -9.65% | [5] 27% | [6] -0.7%

CN(C)C(=O)OC(Cn1cncn1)(Cn1cncn1)c1ccc(Cl)cc1Cl
inactive: [1] -29.8% | [2] 13% | [3] 7.5% | [4] -10.8% | [5] 5.1% | [6] -16.8%

CCN(C(=O)c1ccc(C(=O)N(CC)c2cccc(C)c2)cc1)c1cccc(C)c1
inactive: [1] -24.4% | [2] -3.55% | [3] -9.85% | [4] 8.05% | [5] 6.15% | [6] -1.7%

CC(C)(C)OC(=O)N1CCC2(CC1)C(=O)NCN2c1ccccc1
inactive: [1] 23.4% | [2] 11.9% | [3] -3% | [4] 31.2% | [5] 0.7% | [6] -38.9%

O=C(O)CSc1nc2ccccc2[nH]1
inactive: [1] 3.5% | [2] 1.55% | [3] -36% | [4] -13.9% | [5] -35.4% | [6] 10%

CC(C)(C)C1CCC2(CC1)CCN(CCCN1CCOCC1)CC2
active: [1] 99% | [2] 98.4% | [3] 98.5% | [4] 97.3% | [5] 98.3% | [6] 97.8%

O=C(Nc1nncs1)c1cnccn1
inactive: [1] -1.85% | [2] -6.3% | [3] 14.2% | [4] -3.15% | [5] 11.3% | [6] -71.5%

O=S(=O)(Nc1cccc(O)c1)c1ccccc1
inactive: [1] 6% | [2] -12.1% | [3] 6.8% | [4] 14.7% | [5] 3% | [6] 13.2%

CN(C)CCl
inactive: [1] -1.4% | [2] -28.2% | [3] -12.4% | [4] -4.1% | [5] -15.5% | [6] -13.1%

O=C1CC2c3ccccc3CCN2C2=C1CCC2 (stereo not given)
inactive: [1] 13.6% | [2] 13.1% | [3] -0.4% | [4] -16.2% | [5] 0.5% | [6] 18.7%

CCOC(=O)c1cc([N+](=O)[O-])cnc1C
inactive: [1] 5.8% | [2] 10% | [3] -1.7% | [4] 0.4% | [5] 8.45% | [6] 2.4%

Cc1ccc(C(=O)C2C(=O)C(=O)OC2C2OC(=O)C(=O)C2C(=O)c2ccc(C)cc2)cc1 (stereo not given)
inactive: [1] 43.8% | [2] 25.1% | [3] 39.5% | [4] 31.2% | [5] -4.55% | [6] 42.8%

O=C(Nc1cccc(I)c1)OCCCl
inactive: [2] 7.5% | [4] 0.4% | [5] -7.55% | [6] 57.2%
active: [1] 79.8% | [3] 87.2%

CC1=NC(C)(C)N(O)C1(C)C
inactive: [1] -21.9% | [2] -4.3% | [3] -3.05% | [4] -0.8% | [5] -9% | [6] -53.5%

OCC1C(CO)C2CC1C1N=NN(c3ccccc3)C21 (stereo not given)
inactive: [1] -4.8% | [2] 4.3% | [3] 8.25% | [4] -11.9% | [5] -0.35% | [6] -13.3%

O=C(N/N=C/c1ccc2c(c1)OCO2)c1ccccc1
inactive: [1] 12.7% | [2] -11.1% | [3] 6.25% | [4] -35.5% | [5] 1.8% | [6] 22.4%
